UGM FP inh – M. tuberculosis UGM enzyme inhibitors, primary screen, biochemical, fluorescence polarization, single point. purified UGM, fluorescence polarization probe displacement. inhibition, % at 10 µM. UDP-galactopyranose mutase (Mycobacterium tuberculosis (strain ATCC 25618 / H37Rv)), …. 320,000 compounds, 0.06% hits; in the data active means inhibition above about 10%, passing the limit was not always enough; inconclusive means no clear call, values can overlap the other calls
Rv3671c inh – Rv3671c serine protease inhibitors, primary screen, biochemical, fluorescence polarization, M. tuberculosis H37Rv; P9WHR9; inhibition, % at 5.96 µM; 320,000 compounds, 0.048% hits; in the data active means inhibition above about 38%;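 further: extracellular domain of Rv3671c used as enzyme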
GDH-TPI counter – GDH-TPI coupling enzyme inhibitors, primary screen, artefact control for M. tuberculosis FBA inhibitor project, biochemical, absorbance, full deck. GDH-TPI coupled enzyme counterscreen, NADH absorbance. inhibition, % at 4.8 µM. 360,000 compounds, 1.2% hits. AID 588335, 2011; in the data active means inhibition above about 30%
FBA Mtb inh – Mtb FBA enzyme inhibitors, primary screen, biochemical, fluorescence, strain H37Rv; purified M. tuberculosis FBA, fluorescence read-out; inhibition, % at 1 µM; Fructose-bisphosphate aldolase (Mycobacterium tuberculosis (strain ATCC 25618 / H37Rv)), …; 360,000 compounds, 2.3% hits; in the data active means inhibition above about 27%
Target sequence (P9WQA3 whole entry, looked up): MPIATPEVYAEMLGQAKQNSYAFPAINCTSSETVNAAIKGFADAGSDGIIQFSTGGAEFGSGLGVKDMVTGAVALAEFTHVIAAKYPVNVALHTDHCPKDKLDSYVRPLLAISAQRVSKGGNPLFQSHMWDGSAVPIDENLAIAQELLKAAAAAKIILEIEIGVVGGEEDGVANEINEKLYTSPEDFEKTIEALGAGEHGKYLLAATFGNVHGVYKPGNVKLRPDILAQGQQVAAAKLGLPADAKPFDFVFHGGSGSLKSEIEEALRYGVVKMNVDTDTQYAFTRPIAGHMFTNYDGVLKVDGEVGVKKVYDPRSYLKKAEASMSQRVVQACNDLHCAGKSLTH
Mtb betalactam – beta-lactam sensitization of Mtb H37Rv, H37Rv; M. tuberculosis H37Rv growth with meropenem, percent inhibition; inhibition, % at 25 µM; 330,000 compounds, 0.27% hits; AID 434955, 2010; call rule not given here;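 further: growth measured after seven days incubation then overnight dye step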
A number is an active result; . = inactive; ? = inconclusive; / = not tested or not shown; + = active, no number. This is a sample that favours compounds with a hit; in the whole collection about 3.5% have one here.

SMILES	UGM FP inh	Rv3671c inh	GDH-TPI counter	FBA Mtb inh	Mtb betalactam
Cc1cc([N+](=O)[O-])ccc1P(=O)(O)c1ccc([N+](=O)[O-])cc1C	/	/	.	.	/
O=C(Nc1cccc(-c2cn3cccnc3n2)c1)Nc1ccccc1F	.	.	.	.	.
Nc1ccn([C@@H]2O[C@H](CNC(=O)[C@@H](Cc3cccnc3)NC=O)[C@@H](O)[C@H]2O)c(=O)n1	/	/	.	.	/
CC1(C)OC(=O)C(=CNc2cccc(O)c2)C(=O)O1	.	.	35	.	.
COc1cc(/C=N/NC(=O)c2cnccn2)cc(OC)c1OC	/	.	32.2	.	.
COc1ccc(N(C(=O)c2snc(C(N)=O)c2N)C(C(=O)NC2CCCC2)c2cccs2)c(OC)c1 (stereo not drawn)	.	.	.	.	.
COc1ccc(C2C3=C(CCCC3=O)N(CC(=O)O)C3=C2C(=O)CCC3)cc1Cl	.	.	.	178	.
O=C(Nc1cccc(F)c1)/C(=C\c1ccco1)NC(=O)c1cccs1	.	.	.	.	.
O=C(NN=C1CCCC1)c1sc2ccccc2c1Cl	.	.	.	.	.
Cn1c(=S)n(CCC(=O)O)c2ccccc21	.	.	.	.	.
COC(=O)Nc1nnc(-c2ccccc2Cl)s1	.	.	.	48.3	.
Nc1nc(Nc2ccccc2F)nc(N2CCOCC2)c1[N+](=O)[O-]	.	.	.	.	.
CCc1cc(C(=O)Cc2cnn(-c3ccccc3)c2)c(O)cc1O	.	.	50	.	.
COc1ccc(OCC(O)CN2CCC(CN3C(=O)c4cccc5cccc(c45)C3=O)CC2)cc1 (stereo not drawn)	.	.	45	.	.
CCOC(=O)CN1C=C(c2ccc3ccccc3n2)C(C[N+](=O)[O-])c2ccccc21 (stereo not drawn)	17.5	.	.	.	.
CSCCNC(=O)c1ccc2nc(C3CCCCC3)oc2c1	.	.	.	.	.
CC(Oc1ccc2oc(-c3ccccc3)c(C(=O)O)c2c1)C(=O)O (stereo not drawn)	.	.	.	+	.
CCCc1ccc(C(=O)/C=C/N(C)C)cc1	.	.	.	.	.
O=C(O)c1ccc(N/N=C/c2cn(Cc3ccccc3F)c3ccccc23)cc1	.	.	42	.	.
CCOC(=O)C(=CNc1ccc(C(F)(F)F)cc1Cl)C(=O)OCC	.	.	36.0	.	?
O=C([O-])c1ccc(-[n+]2c(-c3ccccc3)cc(-c3ccccc3)cc2-c2ccccc2)cc1	.	.	.	.	.
CCN(C(=O)COC(=O)c1ccccc1NCCO)C1CCS(=O)(=O)C1 (stereo not drawn)	.	.	.	129.1	.
CN1CCN(C(=O)c2cc3c(=O)n4ccccc4nc3s2)CC1	.	.	.	+	.
COc1ccc2[nH]c3c(c2c1)CC(C)NC3=O (stereo not drawn)	.	/	.	121	.
O=C(NCCN1C(=O)S/C(=C\c2ccccc2F)C1=O)C1=COCCO1	.	.	42	.	.
SMILES	UGM FP inh	Rv3671c inh	GDH-TPI counter	FBA Mtb inh	Mtb betalactam
Cc1ccc(C)c(N)c1	.	.	.	.	.
CC1CCCCC1NC(=O)CCS(=O)(=O)c1ccc(Cl)cc1 (stereo not drawn)	.	.	.	.	.
C[n+]1ccc(-c2ccccc2)c2ccccc21	.	.	.	142.7	.
NNC(=O)c1cc(Cl)ccc1Cl	.	.	.	.	.
O=C1OC(CN2CCOCC2)CN1N=Cc1ccc([N+](=O)[O-])o1 (stereo not drawn)	.	.	31.6	.	.
CC1(C)Cc2c(c(-c3ccco3)nc3sc4c(NCC5CCCO5)ncnc4c23)CO1 (stereo not drawn)	.	.	.	.	.
CCN(CC)S(=O)(=O)c1ccc(Cl)c(C(=O)NNC(=O)c2csc(N3CCOCC3)n2)c1	/	/	.	.	/
COc1ccc(NS(=O)(=O)c2ccc(S(=O)(=O)N3CCCC3)cc2)cc1	.	.	.	.	.
COc1ccc(/C=C(/NC(=O)c2ccccc2)C(=O)N/N=C/c2ccncc2)c(OC)c1	.	.	.	.	.
CCOc1ccccc1Oc1c(C)oc2cc(OC(=O)c3ccco3)ccc2c1=O	.	.	.	.	.
COc1ccc(-c2[nH]ncc2CN(Cc2nccn2C)C(C)C)c(F)c1	.	.	.	.	.
CN(C)c1oc(-c2ccccc2)nc1C#N	.	.	.	+	.
COc1ccccc1-c1cc2nc(C)cc(C)n2n1	.	.	.	.	.
Cc1csc(NC(=O)CSC2=NS(=O)(=O)c3cc(F)ccc3N2)n1	.	.	.	.	.
CC1(C)CC(=O)c2sc(NS(=O)(=O)Cc3ccccc3)nc2C1	.	.	50.2	.	.
CC1(c2ccc3ccccc3c2)NC(=O)N(CC(=O)N2CCN(c3ccccc3O)CC2)C1=O (stereo not drawn)	.	.	.	.	.
Cc1ccc(NC(=O)CSc2nnc3n2CCCCC3)cc1S(=O)(=O)N1CCOCC1	/	/	.	.	/
CCOc1ccc2nc(NCCNC(=O)c3cc(OC)c(OC)c(OC)c3)c(C#N)cc2c1	.	.	.	.	.
COCC(=O)N1CCC(Oc2ccc(C(=O)N(C)C(C)c3ccon3)cc2)CC1 (stereo not drawn)	.	.	.	.	?
O=C(Nc1ccccc1)C1CCN(S(=O)(=O)c2cccs2)CC1	/	.	.	.	.
COc1cc(SSc2cc(OC)cc([N+](=O)[O-])c2N)c(N)c([N+](=O)[O-])c1	.	.	.	.	.
COC(=O)c1ccc2c(C)c(C(C)(C)O)[nH]c2c1	.	.	.	+	.
Cc1cc2nc(-c3ccc[nH]c3=O)[nH]c2cc1C	.	.	.	+	.
CCC(C)[C@H](NC(=O)C1CC(=O)N(c2ccc3c(c2)OCCO3)C1)C(=O)NC1CCCC1 (stereo partly drawn)	.	.	.	.	.
CCOC(=O)C(=Cc1c[nH]c2ccc(S(=O)(=O)N(C)C)cc12)C(=O)OCC	.	.	41	.	.
SMILES	UGM FP inh	Rv3671c inh	GDH-TPI counter	FBA Mtb inh	Mtb betalactam
Cc1c(C(=O)Nc2nc3ccccc3[nH]2)oc2ccccc12	.	.	32.6	.	.
COc1ccccc1/C=C/c1nc(C#N)c(N(C)C)o1	.	.	.	+	.
COc1ccc(C2=Nc3ccccc3C2(O)CCN2C(=O)c3ccccc3C2=O)cc1 (stereo not drawn)	/	/	.	.	/
COC(=O)c1ccc(COc2ccc3ccc(=O)oc3c2)o1	.	/	.	.	.
O=C(CSC1=NNC(c2ccccn2)S1)Nc1ccc(C(F)(F)F)cc1 (stereo not drawn)	.	.	32	.	.
S=C(c1ccc(-c2ccc(Br)cc2)o1)N1CCOCC1	.	.	.	.	.
CC(=O)Nc1cc2c3c(cccc3c1)-c1ccccc1-2	/	/	.	140	/
COc1cc(/C=C/C(C)=NNc2ccccc2)ccc1O	/	/	32.3	.	/

Source: PubChem
